# Residue numbers refer to the chain shown, from its start.
# Columns and labels:
# Experiment in all cases: PBM; 200 nM protein, PBS
# Conditions in all cases: dsDNA, one strand shown
# PAX4 [1] = target: T1, PAX4 (Homo sapiens, UniProt O43316 9-242, R200K)
# T1 sequence: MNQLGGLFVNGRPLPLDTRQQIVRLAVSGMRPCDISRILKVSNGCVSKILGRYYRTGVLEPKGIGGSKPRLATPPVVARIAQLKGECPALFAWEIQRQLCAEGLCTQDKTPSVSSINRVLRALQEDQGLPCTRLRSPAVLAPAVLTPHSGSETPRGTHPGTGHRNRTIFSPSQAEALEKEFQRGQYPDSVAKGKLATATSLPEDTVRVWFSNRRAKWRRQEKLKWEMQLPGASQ
# PAX4 [2] = target: T2, PAX4 (Homo sapiens, UniProt O43316 9-242)
# T2 sequence: T1 sequence with K192R
# PAX4 [3] = target: T3, PAX4 (Homo sapiens, UniProt O43316 9-242, R200Q)
# T3 sequence: T1 sequence with K192Q
# PAX4 [4] = target: T4, PAX4 (Homo sapiens, UniProt O43316 9-242, F177V)
# T4 sequence: T1 sequence with F169V, K192R
# PAX4 [5] = target: T5, PAX4 (Homo sapiens, UniProt O43316 9-242, F177Y)
# T5 sequence: T1 sequence with F169Y, K192R
# VAX1 [6] = target: VAX1 (Homo sapiens, UniProt Q5SQQ9 86-172)
# Chain of VAX1 (Homo sapiens, UniProt Q5SQQ9 86-172) (Q5SQQ9 86-172): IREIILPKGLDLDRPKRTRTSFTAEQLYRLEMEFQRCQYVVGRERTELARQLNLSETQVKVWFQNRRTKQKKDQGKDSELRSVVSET
# VAX1 [7] = target: VAX1 (Homo sapiens, UniProt Q5SQQ9 86-172, T142I)
# Chain of VAX1 (Homo sapiens, UniProt Q5SQQ9 86-172, T142I) (Q5SQQ9 86-172 T142I): as the sequence (Q5SQQ9 86-172) above, with T57I counted along it
# PAX4 [8] = target: T6, PAX4 (Homo sapiens, UniProt O43316 9-242, R227W)
# T6 sequence: T1 sequence with K192R, R219W
# VAX1 [9] = target: VAX1 (Homo sapiens, UniProt Q5SQQ9 86-172, K157R)
# Chain of VAX1 (Homo sapiens, UniProt Q5SQQ9 86-172, K157R) (Q5SQQ9 86-172 K157R): as the sequence (Q5SQQ9 86-172) above, with K72R counted along it
# PROP1 [10] = target: PROP1 (Homo sapiens, UniProt O75360 56-141)
# Chain of PROP1 (Homo sapiens, UniProt O75360 56-141) (O75360 56-141): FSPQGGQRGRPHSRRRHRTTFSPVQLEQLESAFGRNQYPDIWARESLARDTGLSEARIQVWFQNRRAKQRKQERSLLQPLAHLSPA
# PROP1 [11] = target: PROP1 (Homo sapiens, UniProt O75360 56-141, R99H)
# Chain of PROP1 (Homo sapiens, UniProt O75360 56-141, R99H) (O75360 56-141 R99H): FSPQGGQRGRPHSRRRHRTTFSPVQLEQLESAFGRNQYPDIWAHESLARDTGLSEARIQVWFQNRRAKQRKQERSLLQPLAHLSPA
# PROP1 [12] = target: PROP1 (Homo sapiens, UniProt O75360 56-141, F88S)
# Chain of PROP1 (Homo sapiens, UniProt O75360 56-141, F88S) (O75360 56-141 F88S): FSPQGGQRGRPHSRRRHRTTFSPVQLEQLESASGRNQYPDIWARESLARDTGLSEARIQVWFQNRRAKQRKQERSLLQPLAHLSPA
Sequence,binding signal (PAX4 [1]),binding signal (PAX4 [2]),binding signal (PAX4 [3]),binding signal (PAX4 [4]),binding signal (PAX4 [5]),binding signal (VAX1 [6]),binding signal (VAX1 [7]),binding signal (PAX4 [8]),binding signal (VAX1 [9]),binding signal (PROP1 [10]),binding signal (PROP1 [11]),binding signal (PROP1 [12])
GAAGCTTC,"9.21 upbm affinity estimate (log intensity, higher = more binding, comparable within an allelic series)","9.26 upbm affinity estimate (log intensity, higher = more binding, comparable within an allelic series)","9.45 upbm affinity estimate (log intensity, higher = more binding, comparable within an allelic series)","9.5 upbm affinity estimate (log intensity, higher = more binding, comparable within an allelic series)","9.42 upbm affinity estimate (log intensity, higher = more binding, comparable within an allelic series)","6.86 upbm affinity estimate (log intensity, higher = more binding, comparable within an allelic series)","7.04 upbm affinity estimate (log intensity, higher = more binding, comparable within an allelic series)","9.35 upbm affinity estimate (log intensity, higher = more binding, comparable within an allelic series)","6.85 upbm affinity estimate (log intensity, higher = more binding, comparable within an allelic series)",,,
CGGCCGGC,"9.17 upbm affinity estimate (log intensity, higher = more binding, comparable within an allelic series)","9.29 upbm affinity estimate (log intensity, higher = more binding, comparable within an allelic series)","9.07 upbm affinity estimate (log intensity, higher = more binding, comparable within an allelic series)","9.01 upbm affinity estimate (log intensity, higher = more binding, comparable within an allelic series)","9 upbm affinity estimate (log intensity, higher = more binding, comparable within an allelic series)",,,"9.07 upbm affinity estimate (log intensity, higher = more binding, comparable within an allelic series)",,,,
ATACATAT,"10.7 upbm affinity estimate (log intensity, higher = more binding, comparable within an allelic series)","10.7 upbm affinity estimate (log intensity, higher = more binding, comparable within an allelic series)","10.8 upbm affinity estimate (log intensity, higher = more binding, comparable within an allelic series)","10.6 upbm affinity estimate (log intensity, higher = more binding, comparable within an allelic series)","10.6 upbm affinity estimate (log intensity, higher = more binding, comparable within an allelic series)",,,"10.6 upbm affinity estimate (log intensity, higher = more binding, comparable within an allelic series)",,,,
AAGGGGGC,"9.31 upbm affinity estimate (log intensity, higher = more binding, comparable within an allelic series)","9.38 upbm affinity estimate (log intensity, higher = more binding, comparable within an allelic series)","9.38 upbm affinity estimate (log intensity, higher = more binding, comparable within an allelic series)","9.25 upbm affinity estimate (log intensity, higher = more binding, comparable within an allelic series)","9.22 upbm affinity estimate (log intensity, higher = more binding, comparable within an allelic series)",,,"9.29 upbm affinity estimate (log intensity, higher = more binding, comparable within an allelic series)",,"6.71 upbm affinity estimate (log intensity, higher = more binding, comparable within an allelic series)","6.71 upbm affinity estimate (log intensity, higher = more binding, comparable within an allelic series)","6.36 upbm affinity estimate (log intensity, higher = more binding, comparable within an allelic series)"
CTAATTCA,"11.7 upbm affinity estimate (log intensity, higher = more binding, comparable within an allelic series)","12.2 upbm affinity estimate (log intensity, higher = more binding, comparable within an allelic series)","11.6 upbm affinity estimate (log intensity, higher = more binding, comparable within an allelic series)","10.5 upbm affinity estimate (log intensity, higher = more binding, comparable within an allelic series)","11 upbm affinity estimate (log intensity, higher = more binding, comparable within an allelic series)",,,"11 upbm affinity estimate (log intensity, higher = more binding, comparable within an allelic series)",,,,
ATTTAGAG,"10.6 upbm affinity estimate (log intensity, higher = more binding, comparable within an allelic series)","10.7 upbm affinity estimate (log intensity, higher = more binding, comparable within an allelic series)","10.6 upbm affinity estimate (log intensity, higher = more binding, comparable within an allelic series)","10.1 upbm affinity estimate (log intensity, higher = more binding, comparable within an allelic series)","10.2 upbm affinity estimate (log intensity, higher = more binding, comparable within an allelic series)",,,"10.2 upbm affinity estimate (log intensity, higher = more binding, comparable within an allelic series)",,,,
AGGTTGCC,"9.39 upbm affinity estimate (log intensity, higher = more binding, comparable within an allelic series)","9.33 upbm affinity estimate (log intensity, higher = more binding, comparable within an allelic series)","9.49 upbm affinity estimate (log intensity, higher = more binding, comparable within an allelic series)","9.35 upbm affinity estimate (log intensity, higher = more binding, comparable within an allelic series)","9.33 upbm affinity estimate (log intensity, higher = more binding, comparable within an allelic series)",,,"9.35 upbm affinity estimate (log intensity, higher = more binding, comparable within an allelic series)",,,,
TAATTCGA,"11.8 upbm affinity estimate (log intensity, higher = more binding, comparable within an allelic series)","12.4 upbm affinity estimate (log intensity, higher = more binding, comparable within an allelic series)","11.7 upbm affinity estimate (log intensity, higher = more binding, comparable within an allelic series)","10.6 upbm affinity estimate (log intensity, higher = more binding, comparable within an allelic series)","11.2 upbm affinity estimate (log intensity, higher = more binding, comparable within an allelic series)",,,"11 upbm affinity estimate (log intensity, higher = more binding, comparable within an allelic series)",,,,
CCGCGAGC,"9.36 upbm affinity estimate (log intensity, higher = more binding, comparable within an allelic series)","9.36 upbm affinity estimate (log intensity, higher = more binding, comparable within an allelic series)","9.27 upbm affinity estimate (log intensity, higher = more binding, comparable within an allelic series)","9.16 upbm affinity estimate (log intensity, higher = more binding, comparable within an allelic series)","9.2 upbm affinity estimate (log intensity, higher = more binding, comparable within an allelic series)",,,"9.31 upbm affinity estimate (log intensity, higher = more binding, comparable within an allelic series)",,,,
GAATTAAC,"11.6 upbm affinity estimate (log intensity, higher = more binding, comparable within an allelic series)","12.2 upbm affinity estimate (log intensity, higher = more binding, comparable within an allelic series)","11.9 upbm affinity estimate (log intensity, higher = more binding, comparable within an allelic series)","10.4 upbm affinity estimate (log intensity, higher = more binding, comparable within an allelic series)","11 upbm affinity estimate (log intensity, higher = more binding, comparable within an allelic series)",,,"10.8 upbm affinity estimate (log intensity, higher = more binding, comparable within an allelic series)",,,,
CGGGCCAC,"9.16 upbm affinity estimate (log intensity, higher = more binding, comparable within an allelic series)","9.26 upbm affinity estimate (log intensity, higher = more binding, comparable within an allelic series)","9.31 upbm affinity estimate (log intensity, higher = more binding, comparable within an allelic series)","9.28 upbm affinity estimate (log intensity, higher = more binding, comparable within an allelic series)","9.41 upbm affinity estimate (log intensity, higher = more binding, comparable within an allelic series)",,,"9.3 upbm affinity estimate (log intensity, higher = more binding, comparable within an allelic series)",,,,
CTAATCAG,"11.2 upbm affinity estimate (log intensity, higher = more binding, comparable within an allelic series)","11.6 upbm affinity estimate (log intensity, higher = more binding, comparable within an allelic series)","11.3 upbm affinity estimate (log intensity, higher = more binding, comparable within an allelic series)","10.1 upbm affinity estimate (log intensity, higher = more binding, comparable within an allelic series)","10.5 upbm affinity estimate (log intensity, higher = more binding, comparable within an allelic series)",,,"10.3 upbm affinity estimate (log intensity, higher = more binding, comparable within an allelic series)",,,,
GTGAATTA,"11.6 upbm affinity estimate (log intensity, higher = more binding, comparable within an allelic series)","12.2 upbm affinity estimate (log intensity, higher = more binding, comparable within an allelic series)","11.5 upbm affinity estimate (log intensity, higher = more binding, comparable within an allelic series)","10.5 upbm affinity estimate (log intensity, higher = more binding, comparable within an allelic series)","11 upbm affinity estimate (log intensity, higher = more binding, comparable within an allelic series)",,,"10.9 upbm affinity estimate (log intensity, higher = more binding, comparable within an allelic series)",,,,
CCTTCCCC,"9.18 upbm affinity estimate (log intensity, higher = more binding, comparable within an allelic series)","9.26 upbm affinity estimate (log intensity, higher = more binding, comparable within an allelic series)","9.24 upbm affinity estimate (log intensity, higher = more binding, comparable within an allelic series)","9.11 upbm affinity estimate (log intensity, higher = more binding, comparable within an allelic series)","9.14 upbm affinity estimate (log intensity, higher = more binding, comparable within an allelic series)",,,"9.24 upbm affinity estimate (log intensity, higher = more binding, comparable within an allelic series)",,,,
CACCGGCC,"9.22 upbm affinity estimate (log intensity, higher = more binding, comparable within an allelic series)","9.3 upbm affinity estimate (log intensity, higher = more binding, comparable within an allelic series)","9.31 upbm affinity estimate (log intensity, higher = more binding, comparable within an allelic series)","9.16 upbm affinity estimate (log intensity, higher = more binding, comparable within an allelic series)","9.17 upbm affinity estimate (log intensity, higher = more binding, comparable within an allelic series)",,,"9.27 upbm affinity estimate (log intensity, higher = more binding, comparable within an allelic series)",,"6.75 upbm affinity estimate (log intensity, higher = more binding, comparable within an allelic series)","6.63 upbm affinity estimate (log intensity, higher = more binding, comparable within an allelic series)","6.3 upbm affinity estimate (log intensity, higher = more binding, comparable within an allelic series)"
GGAAGCCC,"9.27 upbm affinity estimate (log intensity, higher = more binding, comparable within an allelic series)","9.25 upbm affinity estimate (log intensity, higher = more binding, comparable within an allelic series)","9.38 upbm affinity estimate (log intensity, higher = more binding, comparable within an allelic series)","9.32 upbm affinity estimate (log intensity, higher = more binding, comparable within an allelic series)","9.3 upbm affinity estimate (log intensity, higher = more binding, comparable within an allelic series)",,,"9.35 upbm affinity estimate (log intensity, higher = more binding, comparable within an allelic series)",,,,
CGACCTGC,"9.47 upbm affinity estimate (log intensity, higher = more binding, comparable within an allelic series)","9.54 upbm affinity estimate (log intensity, higher = more binding, comparable within an allelic series)","9.42 upbm affinity estimate (log intensity, higher = more binding, comparable within an allelic series)","9.26 upbm affinity estimate (log intensity, higher = more binding, comparable within an allelic series)","9.33 upbm affinity estimate (log intensity, higher = more binding, comparable within an allelic series)",,,"9.35 upbm affinity estimate (log intensity, higher = more binding, comparable within an allelic series)",,,,
ATTAGGGA,"11.1 upbm affinity estimate (log intensity, higher = more binding, comparable within an allelic series)","11.5 upbm affinity estimate (log intensity, higher = more binding, comparable within an allelic series)","11.2 upbm affinity estimate (log intensity, higher = more binding, comparable within an allelic series)","10.1 upbm affinity estimate (log intensity, higher = more binding, comparable within an allelic series)","10.3 upbm affinity estimate (log intensity, higher = more binding, comparable within an allelic series)",,,"10.4 upbm affinity estimate (log intensity, higher = more binding, comparable within an allelic series)",,,,
GCCGCGCC,"9.1 upbm affinity estimate (log intensity, higher = more binding, comparable within an allelic series)","9.1 upbm affinity estimate (log intensity, higher = more binding, comparable within an allelic series)","9.18 upbm affinity estimate (log intensity, higher = more binding, comparable within an allelic series)","9.12 upbm affinity estimate (log intensity, higher = more binding, comparable within an allelic series)","9.11 upbm affinity estimate (log intensity, higher = more binding, comparable within an allelic series)",,,"9.16 upbm affinity estimate (log intensity, higher = more binding, comparable within an allelic series)",,,,
AAATTAGG,"11.4 upbm affinity estimate (log intensity, higher = more binding, comparable within an allelic series)","11.9 upbm affinity estimate (log intensity, higher = more binding, comparable within an allelic series)","11.5 upbm affinity estimate (log intensity, higher = more binding, comparable within an allelic series)","10.2 upbm affinity estimate (log intensity, higher = more binding, comparable within an allelic series)","10.5 upbm affinity estimate (log intensity, higher = more binding, comparable within an allelic series)",,,"10.6 upbm affinity estimate (log intensity, higher = more binding, comparable within an allelic series)",,,,
CAGCCGGG,"9.16 upbm affinity estimate (log intensity, higher = more binding, comparable within an allelic series)","9.21 upbm affinity estimate (log intensity, higher = more binding, comparable within an allelic series)","9.22 upbm affinity estimate (log intensity, higher = more binding, comparable within an allelic series)","9.02 upbm affinity estimate (log intensity, higher = more binding, comparable within an allelic series)","9.05 upbm affinity estimate (log intensity, higher = more binding, comparable within an allelic series)",,,"9.17 upbm affinity estimate (log intensity, higher = more binding, comparable within an allelic series)",,,,

# — publication PMC11006913
